The source of these data is PubChem BioAssay AID2283227 (EPA ToxCast).

Molecules are shown by their SMILES. Records with an inconclusive call do not appear. Activity calls are given as the source filed them. Rule for the calls: active = hit-call score of the fitted dose curve at least 0.9, where 1 is the maximum; inconclusive = response in the unintended direction; inactive = score below 0.9.

The test system of this test is pig Methylenetetrahydrofolate Reductase (MTHFR), gene 397180. The experiment in a line: NVS_ENZ_pMTHFR: NovaScreen (NVS) Enzymatic Assay for pig Methylenetetrahydrofolate Reductase (MTHFR). On the procedure: NVS_ENZ_pMTHFR is a biochemical, single-readout assay that uses extracted gene-proteins from Porcine kidney in a tissue-based cell-free assay. Measurements were taken 1 hour after chemical dosing in a 96-well plate.NVS_ENZ_pMTHFR is one of one assay component(s) measured or calculated from the NVS_ENZ_pMTHFR assay. It is designed to make measurements of enzyme activity, a form of enzyme reporter, as detected with scintillation counting signals by Lysate-based radiodetection technology.Data from the assay component NVS_ENZ_pMTHFR was analyzed into 1 assay endpoint. This assay endpoint, NVS_ENZ_pMTHFR, was analyzed in the positive analysis fitting direction relative to DMSO as the negative control and baseline of activity. Using a type of enzyme reporter, loss-of-signal activity can be used to understand changes in the enzymatic activity as they relate to the gene MTHFR. Furthermore, this assay endpoint can be referred to as a primary readout, because this […] where this one serves a enzymatic activity function. To generalize the intended target to other relatable targets, this assay endpoint is annotated to the oxidoreductase intended target family, where the subfamily is methylenetetrahydrofolate reductase.
Binding assays used specific radioligands (tritiated, iodinated) with non-radioactive competitive displacement ligands in agonist or antagonist protocols (as indicated) and various reference compounds and inhibitors to titrate specific binding to receptors and transporters. Most enzyme assays (CYPs, kinases, phosphatases, proteases, HDACs) used recombinant protein and specific substrates (fluorescence mostly, some colorimetric and radioactive) and inhibitors, followed by a biochemical separation of substrate and product. All assays for the biochemical HTS were initially run in duplicate at a single concentration (10 uM for CYP450 assays and 25 uM for all others). Assay-chemical combinations meeting a pre-defined threshold (e.g., 30% inhibition and other criteria defined below) were then run in singleton concentration-response format with maximum concentration of 20 uM for CYPs and 50 uM for all others. Each assay was run with positive and negative controls, and concurrent controls on every plate. The follow-up (secondary) screen tested active chemical-pairs in concentration series, as well as a few additional assays not tested in the primary screen, some selected negative inactives, and several cases re-run in the concentration series for confirmatory purposes.
With `COP(=O)(OC)OC=C(Cl)Cl`, the compound was called inactive.

Regarding `CCCCOCN(C(=O)CCl)c1c(CC)cccc1CC`, the compound was classed as inactive.

For the compound `CCCCOC(=O)c1ccccc1C(=O)O`, the call was inactive.

With `CC(C)Oc1cc(-n2nc(C(C)(C)C)oc2=O)c(Cl)cc1Cl`, the result was inactive.

With `CN(C)c1nc(=O)n(C2CCCCC2)c(=O)n1C`, the compound was called inactive.

For the compound `N#Cc1c[nH]cc1-c1cccc2c1OC(F)(F)O2`, the outcome was inactive.

`COc1nc(C)nc(NC(=O)NS(=O)(=O)c2ccccc2Cl)n1`: the call was inactive.

In the case of `CCc1cccc(CC)c1N(COC)C(=O)CCl`, the compound was classed as inactive.

Regarding `CC(C)(C)C(=O)C(Oc1ccc(Cl)cc1)n1cncn1` (stereo unspecified), the call was inactive.

Turning to `CC(=NC#N)N(C)Cc1ccc(Cl)nc1`, the compound was classed as inactive.

In general, AC50 refers to the concentration at which the activity in the assay is half-maximal. Take `COC(=O)c1c(C(F)F)nc(C(F)(F)F)c(C2=NCCS2)c1CC(C)C`: the AC50 was 6.46 µM (active).
